Source: PubChem BioAssay (NCATS)
Records with an inconclusive call do not appear. Values without a mark were called inactive. Calls come from the whole dose curve; as a rule, active = well fitted activation curve with a large enough effect; inconclusive = small, poorly fitted or top-dose-only effect; inactive = flat fitted curve, though single readings scatter.

Test: Primary redox qHTS assay for identification of artifact compounds. (AID 1845223)
Details: Amplex Red/HRP redox cycling with DTT, fluorescence; series mostly up to 53.8 µM; redox activity (% of DA3003): at the top concentration
Text: PI: Alexander Tropsha Ph.D.
UNC Eshelman School of Pharmacy
University of North Carolina, Chapel Hill, North Carolina
Hits from high-throughput screening (HTS) of chemical libraries are often false positives due to their interference with the assay detection technology. In response to this problem, we generated the largest publicly available library of chemical liabilities and developed a free webtool to predict HTS artifacts, both of which are described herein. More specifically, we generated, curated, and integrated HTS datasets for thiol reactivity, redox activity, and luciferase (firefly and nano) activity. Using these curated datasets, we developed and validated several Quantitative Structure-Interference Relationship (QSIR) models to predict nuisance behavior. […] These models were employed for virtual profiling of the National Center for Advancing Translational Science's (NCATS) in-house library, and 256 compounds for each assay were selected for the experimental validation of nuisance behavior. The BA for these external predictions ranged from 58 to 78% for compounds within the applicability domains of the models. […] The models developed in this study, along with aggregation models previously developed by our group (SCAM Detective) were implemented in "Liability Predictor," an online tool which may be used as part of chemical library design or for triaging HTS hits. Both the models and the curated datasets are publicly available at https://liability.mml.unc.edu/.
SEQUENCE No. (e.g., 1, 2, 3, etc.); […] (e.g., Cells, Incubation, Reagent, etc.); VALUE; DESCRIPTION.
1; Reagent; 3 uL; Amplex Red and HRP mixture.
2; Compounds and control; 16 nL; Kalypsis pin tool (Wako USA) equipped with a 1536-well pin head. […]
6; Detection; Fluorescence, ViewLux microplate reader, 525 nm excitation, 598 nm emission.
NOTES (numbers refer to Sequence numbers above)
1. 3 uL of a mixture containing Amplex Red (25 uM final concentration) and horseradish peroxidase (HRP; 250 mU/mL final concentration) in assay buffer (HBSS) was dispensed into all wells of a 1536-well assay plate (solid-bottom black plate; Greiner Bio One, Monroe, NC).
2. A Wako Pin-tool (Wako Automation, Richmond, VA) was used to transfer 16 nL of compounds (consisting of 7-plates in qHTS format, final concentration range 18.3 nM to 114 uM) or control DA3003 (final concentration range 1.22 nM to 40 uM).
3. 15 min. incubation at room temperature protected from light.
4. 1 uL of DTT (prepared fresh; final concentration 250 uM) was dispensed for a final assay volume of 4 uL.
5. Plates were centrifuged (121xg, 15 seconds) and incubated for 30 minutes at room temperature protected from light.
6. Samples were read for fluorescence (Ex/Em = 525(20)/598(25) nm) on a ViewLux CCD imager (PerkinElmer). Data were normalized to DMSO (0% activity) and DA3003 (10 uM final concentration; 100% activity) and the resulting percent inhibition data were fitted to a 4-parameter Hill equation using NCATS in-house software.

Structure (SMILES) | redox activity (% of DA3003)
O=C(NCC1CCOCC1)c1cnc(Nc2ccc(Cl)cc2Cl)nc1C(F)(F)F | 4.15%
CC(C)[C@]12O[C@H]1[C@@H]1O[C@]13[C@]1(O[C@H]1C[C@H]1C4=C(CC[C@@]13C)C(=O)OC4)[C@@H]2O | -0.0335%
Cc1c(C(=O)Nc2cccc(C(F)(F)F)c2)cc(-c2ccccc2)n1CCCN1CCOCC1 | 2.91%
CC(C)N(CCNC(=O)CN1CCCC1=O)C(C)C | -4.38%
O=C(Oc1ccc([N+](=O)[O-])cc1)N1CCN(Cc2cccc(Oc3ccccc3)c2)CC1 | 17.9%
CC1(N2CCC(n3c([C@@H]4CCCNC4)nc4ccccc43)CC2)CCCCCCC1 | 11.9%
CC(=O)NCCc1c[nH]c2ccccc12 | 1.45% [at 85.7 µM]
CC(=O)Nc1ccc(OC[C@](C)(O)C(=O)Nc2ccc([N+](=O)[O-])c(C(F)(F)F)c2)cc1 | 6.59%
O=C(O)CNC(=O)c1c(O)c2ccccc2n(Cc2ccccc2)c1=O | -5.26%
Cc1ccccc1-n1c(Cn2ncc3c(N)ncnc32)nc2cccc(C)c2c1=O | 1.4%
O=C(N[C@@H](COc1ccc2[nH]c(=O)[nH]c2c1)c1ccccc1)c1cccn(Cc2ccc(F)c(F)c2)c1=O | 6.19%
CCN1CCN(C(=O)Cc2ccc(Nc3ncc(F)c(Nc4ccc(C(=O)Nc5ccccc5Cl)cc4)n3)cc2)CC1 | -6.63%
O=C(Oc1ccc([N+](=O)[O-])cc1)N1CCC(C(O)(c2ccc3c(c2)OCO3)c2ccc3c(c2)OCO3)CC1 | -1.8%
O=c1[nH]c2ccc(Cl)cc2c(N[C@@H]2CN3CCC2CC3)c1-c1nc2ccccc2[nH]1 | -4.55%
O=C1C=CC[C@@H]2[C@H]3CCCN4CCC[C@@H](CN12)[C@@H]34 | -1.28%
CC(C)(C)NC[C@H](O)c1ccc(O)cc1Cl | -2.93%

Structure (SMILES) | redox activity (% of DA3003)
CCNC(=O)C[C@@H]1N=C(c2ccc(Cl)cc2)c2cc(OC)ccc2-n2c(C)nnc21 | 18.6%
Cc1ccccc1-n1c(Cn2cnc3c(N)ncnc32)nc2cccc(C)c2c1=O | -0.324%
S=C(NC1CCCCC1)N1CCC(c2cnc[nH]2)CC1 | -1.33%
CCN(CC)C(=O)c1ccc(C2=CC3(CCNCC3)Oc3cccc(O)c32)cc1 | -2.3%
Cc1[nH]nc2ccc(-c3cncc(OC[C@@H](N)Cc4c[nH]c5ccccc45)c3)cc12 | -4.05%
O=C(N[C@H]1CN2CCC1CC2)c1ccc(Cl)cc1 | -3.7%
COC1=C[C@@H]2[C@@H]3Cc4ccc(OC)c(O)c4[C@]2(CCN3C)CC1=O | -0.412%
CCOC(=O)Nc1ccc(NCc2ccc(F)cc2)cc1N | 10.6%
CCc1c(C(=O)C(N)=O)c2c(OCC(=O)O)cccc2n1Cc1ccccc1 | -1.04%
C/C=C(/C)C(=O)O[C@H]1C(C)=C2[C@H]([C@@H]1OC(=O)CCCCCCC)[C@@](C)(OC(C)=O)C[C@H](OC(=O)CCC)[C@@]1(O)[C@H]2OC(=O)[C@@]1(C)O | 7.09%
CC(=O)N(C)c1cccc(-c2ccnc3c(C(=O)c4cccs4)cnn23)c1 | 3.97%
COc1ccc(N(C(=O)Oc2c(C)cccc2C)c2ccnc(Nc3ccc(N4CCN(C)CC4)cc3)n2)c(OC)c1 | -0.074%
CCNC(=O)CC1N=C(c2ccc(Cl)cc2)c2cc(OC)ccc2-n2c(C)nnc21 (stereo unspecified) | 6.95%
CC(N[C@H]1C[C@H]1c1ccccc1)c1ccc2c(c1)OCCO2 (stereo partly specified) | -4.39%
CN1CCN(c2ccc([N+](=O)[O-])c3no[n+]([O-])c23)CC1 | -7.34%
